In PubChem BioAssay (NCATS):
Records with an inconclusive call do not appear. The source made the active and inactive calls. The call rests on the fitted dose curve; in most records, active means well fitted curve in the direction sought with a large enough effect; inconclusive means small, poorly fitted or top-dose-only effect, or another doubt; inactive means no such curve, though single readings can be large; an effect the other way counts as inactive or inconclusive.

Key:
[1] = NS1 protein of Zika virus - qHTS assay to identify small molecule inhibitors in human HEK 293 cells (AID 1347053);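 further: series mostly up to about 46 µM; plate controls were infected untreated cells for no effect and uninfected cells for full effect; nearly all actives have a fitted effect of over 55% in size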
In short: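 HEK 293 cells, seeded 20 h at 37 C, were pretreated with compound 1 h, then infected with ZIKV MR766 (MOI = 0.5) for 24 h. NS1 was read by TR-FRET with two anti-NS1 antibodies, normalized to uninfected and infected wells.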

[2] = qHTS of pediatric cancer cell lines to identify multiple opportunities for drug repurposing: Primary screen for DAOY cells (AID 1347090);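 further: series mostly up to about 46 µM; plate controls were DMSO for no effect and bortezomib for full effect; nearly all actives have a fitted effect of over 55% in size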
In short: (§1)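 Eight- or eleven-point concentration series, 48 h treatment at 37 degrees C in growth media; readout CellTiter-Glo luminescence. Potency and efficacy were taken from the concentration-response curves.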

[3] = qHTS of pediatric cancer cell lines to identify multiple opportunities for drug repurposing: Primary screen for SJ-GBM2 cells (AID 1347091);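 further: plate controls were DMSO neutral control for no effect and bortezomib for full effect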
In short: as §1

[4] = qHTS of pediatric cancer cell lines to identify multiple opportunities for drug repurposing: Primary screen for A673 cells (AID 1347092); further: on the % scale 0 is the no-effect control and ±100 the full control effect; nearly all actives have a fitted effect of over 45% in size
In short: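 Cell viability of A673 measured by CellTiter-Glo ATP luminescence after 48 hours compound exposure. Dilution series spanned 0.78 nM to 46 µM (MIPE, 11-point) or 0.59 nM to 46 µM (NPC, 8-point); bortezomib 2.3 uM positive control.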

[5] = qHTS of pediatric cancer cell lines to identify multiple opportunities for drug repurposing: Primary screen for SK-N-MC cells (AID 1347093);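 further: series mostly up to about 46 µM; plate controls were DMSO neutral control for no effect and bortezomib for full effect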
In short: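 Metabolically active cells were quantified by ATP-dependent luminescence (CellTiter-Glo, 15 min at room temperature) following 48 h treatment. Cells had been plated at 500-1,000 per well and settled for 5 h beforehand.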

[6] = qHTS of pediatric cancer cell lines to identify multiple opportunities for drug repurposing: Primary screen for BT-37 cells (AID 1347094);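 further: series mostly up to about 57 µM; plate controls were DMSO for no effect and bortezomib for full effect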
In short: (§2)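 Viability was measured as metabolically active cells after 48 hours of treatment, read by CellTiter-Glo luminescence. Compounds were tested at multiple final concentrations, giving concentration-response curves.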

[7] = qHTS of pediatric cancer cell lines to identify multiple opportunities for drug repurposing: Primary screen for NB-EBc1 cells (AID 1347095);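 further: plate controls were DMSO neutral control for no effect and bortezomib for full effect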
In short: as §2

[8] = qHTS of pediatric cancer cell lines to identify multiple opportunities for drug repurposing: Primary screen for U-2 OS cells (AID 1347096);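 further: plate controls were DMSO wells for no effect and bortezomib positive control wells for full effect; nearly all actives have a fitted effect of over 50% in size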
In short: (§3)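 Cells (500-1,000/well) in growth media were settled 5 h at 37 degrees C, then given compounds for 48 h. Viability was read as CellTiter-Glo luminescence. Primary runs used MIPE at 11 points (0.78 nM-46 µM) and NPC at 8 points (0.59 nM-46 µM); follow-ups used 11 points.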

[9] = qHTS of pediatric cancer cell lines to identify multiple opportunities for drug repurposing: Primary screen for SK-N-SH cells (AID 1347098);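 further: DMSO served as neutral control and bortezomib at 2.3 µM as positive control; on the % scale 0 is the no-effect control and ±100 the full control effect; nearly all actives have a fitted effect of over 65% in size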
In short: (§4)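 Cells (500-1,000/well) rested 5 h, then received compounds for 48 h; metabolically active cells were measured by CellTiter-Glo luminescence. Final concentrations spanned up to 46 µM (MIPE, 11-point) or 0.59 nM-46 µM (NPC, 8-point) in primary screens, 11-point in follow-ups.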

[10] = qHTS of pediatric cancer cell lines to identify multiple opportunities for drug repurposing: Primary screen for NB1643 cells (AID 1347099);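 further: plate controls were DMSO neutral control for no effect and bortezomib positive control for full effect; nearly all actives have a fitted effect of over 50% in size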
In short: as §2

[11] = qHTS of pediatric cancer cell lines to identify multiple opportunities for drug repurposing: Primary screen for LAN-5 cells (AID 1347100);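 further: plate controls were DMSO neutral control for no effect and bortezomib positive control for full effect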
In short: as §3

[12] = qHTS of pediatric cancer cell lines to identify multiple opportunities for drug repurposing: Primary screen for Rh18 cells (AID 1347102); further: on the % scale 0 is the no-effect control and ±100 the full control effect; nearly all actives have a fitted effect of over 65% in size
In short: as §3

[13] = qHTS of pediatric cancer cell lines to identify multiple opportunities for drug repurposing: Primary screen for RD cells (AID 1347104);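 further: plate controls were DMSO for no effect and bortezomib for full effect; nearly all actives have a fitted effect of over 55% in size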
In short: as §2

[14] = qHTS of pediatric cancer cell lines to identify multiple opportunities for drug repurposing: Primary screen for MG 63 (6-TG R) cells (AID 1347105); further: on the % scale 0 is the no-effect control and ±100 the full control effect; nearly all actives have a fitted effect of over 50% in size
In short: as §2

[15] = qHTS of pediatric cancer cell lines to identify multiple opportunities for drug repurposing: Primary screen for control Hh wild type fibroblast cells (AID 1347106);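 further: series mostly up to about 46 µM; on the % scale 0 is the no-effect control and ±100 the full control effect; a drop in luminescence marks cytotoxicity and a rise apparent proliferation; nearly all actives have a fitted effect of over 55% in size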
In short: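 Viability after 48 h compound treatment at 37C, 500-1,000 cells/well, read as ATP luminescence with CellTiter-Glo. Primary screens used 11-point (MIPE, 0.78 nM-46 µM) or 8-point (NPC, 0.59 nM-46 µM) final concentrations; follow-up screens used 11-point dilutions.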

[16] = qHTS of pediatric cancer cell lines to identify multiple opportunities for drug repurposing: Primary screen for Rh30 cells (AID 1347107); further: series mostly up to about 46 µM; on the % scale 0 is the no-effect control and ±100 the full control effect; nearly all actives have a fitted effect of over 75% in size
In short: as §3

[17] = qHTS of pediatric cancer cell lines to identify multiple opportunities for drug repurposing: Primary screen for Saos-2 cells (AID 1347097); further: on the % scale 0 is the no-effect control and ±100 the full control effect; nearly all actives have a fitted effect of over 40% in size
In short: as §2

[18] = qHTS of pediatric cancer cell lines to identify multiple opportunities for drug repurposing: Primary screen for BT-12 cells (AID 1347101);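 further: plate controls were DMSO for no effect and bortezomib positive control for full effect; nearly all actives have a fitted effect of over 25% in size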
In short: as §4

[19] = qHTS of pediatric cancer cell lines to identify multiple opportunities for drug repurposing: Primary screen for TC32 cells (AID 1347089); further: on the % scale 0 is the no-effect control and ±100 the full control effect; nearly all actives have a fitted effect of over 60% in size
In short: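 Luminescent ATP read-out (CellTiter-Glo) of metabolically active TC32 cells after 48 h exposure. Concentration-response curves came from 11-point (MIPE, 0.78 nM–46 µM) or 8-point (NPC, 0.59 nM–46 µM) primary titrations; follow-up used 11 points.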

[20] = qHTS of pediatric cancer cell lines to identify multiple opportunities for drug repurposing: Primary screen for OHS-50 cells (AID 1347103);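 further: plate controls were DMSO neutral control for no effect and bortezomib positive control for full effect; nearly all actives have a fitted effect of over 40% in size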
In short: as §4

CCCCCCCCCCOc1cc2c(=O)c(C(=O)OCC)c[nH]c2cc1OCC
inactive: activity change, negative = inhibition [1] -16.6% [at 4.81 µM] | activity change, negative = cytotoxic [2] -4.32% [at 4.84 µM] | activity change, negative = cytotoxic [3] 5.74% [at 4.84 µM] | activity change, negative = cytotoxic [4] -6.98% [at 4.84 µM] | activity change, negative = cytotoxic [5] -8.08% [at 4.84 µM] | activity change, negative = cytotoxic [6] 9.52% [at 6.03 µM] | activity change, negative = cytotoxic [7] 9.4% [at 4.84 µM] | activity change, negative = cytotoxic [8] 0.999% [at 4.84 µM] | activity change, negative = cytotoxic [9] 2.61% [at 6 µM] | activity change, negative = cytotoxic [10] 5.42% [at 4.84 µM] | activity change, negative = cytotoxic [11] 22.4% [at 4.84 µM] | activity change, negative = cytotoxic [12] 5.32% [at 4.84 µM] | activity change, negative = cytotoxic [13] 5.98% [at 4.84 µM] | activity change, negative = cytotoxic [14] -13.3% [at 4.84 µM] | activity change, negative = cytotoxic [15] 1.24% [at 4.84 µM] | activity change, negative = cytotoxic [16] 19.2% [at 4.84 µM]

CC(=O)Oc1cccc(O)c1
inactive: outcome [1] | outcome [2] | outcome [3] | outcome [4] | Potency [5] | outcome [6] | outcome [7] | outcome [8] | outcome [17] | outcome [9] | Potency [10] | outcome [11] | outcome [18] | outcome [12] | outcome [13] | outcome [14] | outcome [15] | outcome [16]

Cc1cc(C)nc(NS(=O)(=O)c2ccc(N)cc2)n1
inactive: outcome [19] | outcome [2] | outcome [4] | Potency [5] | outcome [6] | outcome [7] | outcome [8] | outcome [17] | outcome [9] | Potency [10] | outcome [11] | outcome [18] | outcome [20] | outcome [13] | outcome [14] | outcome [15] | outcome [16]

CC(C)(C)C(=O)OCOC(=O)[C@@H]1N2C(=O)[C@@H](NC(=O)[C@H](N)c3ccccc3)[C@H]2SC1(C)C
inactive: outcome [1] | outcome [2] | outcome [3] | outcome [4] | Potency [5] | outcome [6] | outcome [7] | outcome [8] | outcome [17] | outcome [9] | outcome [11] | outcome [18] | outcome [12] | outcome [13] | outcome [14] | outcome [15] | outcome [16]

C[C@@H](N)C(=O)O
inactive: outcome [1] | outcome [2] | outcome [4] | Potency [5] | outcome [6] | outcome [7] | outcome [8] | outcome [17] | outcome [9] | outcome [11] | outcome [18] | outcome [20] | outcome [13] | outcome [15] | outcome [16]

Cc1ccc(S(=O)(=O)NC(=O)NC2CCCCC2)cc1
inactive: outcome [1] | outcome [2] | outcome [3] | outcome [4] | Potency [5] | outcome [8] | outcome [17] | outcome [9] | Potency [10] | outcome [11] | outcome [12] | outcome [20] | outcome [13] | outcome [14] | outcome [15] | outcome [16]

CC(C)=CCC/C(C)=C/CO
inactive: outcome [1] | outcome [2] | outcome [3] | outcome [4] | Potency [5] | outcome [6] | outcome [7] | outcome [8] | outcome [17] | outcome [9] | outcome [11] | outcome [18] | outcome [12] | outcome [20] | outcome [13] | outcome [14] | outcome [15] | outcome [16]

O=C(O)c1cc(=O)c2ccccc2o1
inactive: outcome [1] | outcome [2] | outcome [3] | Potency [5] | outcome [6] | outcome [7] | outcome [8] | outcome [17] | outcome [9] | Potency [10] | outcome [11] | outcome [18] | outcome [12] | outcome [20] | outcome [13] | outcome [14] | outcome [15] | outcome [16]

O=C1c2cccc(O)c2C(=O)c2c(O)cccc21
inactive: outcome [1] | outcome [2] | outcome [3] | outcome [4] | Potency [5] | outcome [8] | outcome [17] | outcome [9] | Potency [10] | outcome [18] | outcome [20] | outcome [13] | outcome [14] | outcome [15] | outcome [16]

COc1ccc(O)cc1
inactive: outcome [1] | outcome [2] | outcome [4] | Potency [5] | outcome [7] | outcome [8] | outcome [9] | Potency [10] | outcome [11] | outcome [18] | outcome [12] | outcome [20] | outcome [13] | outcome [14] | outcome [15] | outcome [16]
